This is an account of results in PubChem BioAssay (NCATS).

Inconclusive results are not listed. Entries that show only a call come without a potency. A number with no mark means an inactive call. Active and inactive are the calls of the source. Calls follow the shape of the dose curve; as a rule, active = well fitted activation curve with a large enough effect; inconclusive = small, poorly fitted or top-dose-only effect; inactive = flat fitted curve, though single readings scatter.
Potency is read from the fitted curve at half-maximal effect.

The assay can be described thus: Primary redox qHTS assay for identification of artifact compounds. (AID 1845223). The following applies: Amplex Red/HRP redox cycling with DTT, fluorescence; series mostly up to 53.8 µM. The text has this: PI: Alexander Tropsha Ph.D.
UNC Eshelman School of Pharmacy
University of North Carolina, Chapel Hill, North Carolina
Hits from high-throughput screening (HTS) of chemical libraries are often false positives due to their interference with the assay detection technology. In response to this problem, we generated the largest publicly available library of chemical liabilities and developed a free webtool to predict HTS artifacts, both of which are described herein. More specifically, we generated, curated, and integrated HTS datasets for thiol reactivity, redox activity, and luciferase (firefly and nano) activity. Using these curated datasets, we developed and validated several Quantitative Structure-Interference Relationship (QSIR) models to predict nuisance behavior. […] These models were employed for virtual profiling of the National Center for Advancing Translational Science's (NCATS) in-house library, and 256 compounds for each assay were selected for the experimental validation of nuisance behavior. The BA for these external predictions ranged from 58 to 78% for compounds within the applicability domains of the models. […] The models developed in this study, along with aggregation models previously developed by our group (SCAM Detective) were implemented in "Liability Predictor," an online tool which may be used as part of chemical library design or for triaging HTS hits. Both the models and the curated datasets are publicly available at https://liability.mml.unc.edu/.
SEQUENCE No. (e.g., 1, 2, 3, etc.); […] (e.g., Cells, Incubation, Reagent, etc.); VALUE; DESCRIPTION.
1; Reagent; 3 uL; Amplex Red and HRP mixture.
2; Compounds and control; 16 nL; Kalypsis pin tool (Wako USA) equipped with a 1536-well pin head. […]
6; Detection; Fluorescence, ViewLux microplate reader, 525 nm excitation, 598 nm emission.
NOTES (numbers refer to Sequence numbers above)
1. 3 uL of a mixture containing Amplex Red (25 uM final concentration) and horseradish peroxidase (HRP; 250 mU/mL final concentration) in assay buffer (HBSS) was dispensed into all wells of a 1536-well assay plate (solid-bottom black plate; Greiner Bio One, Monroe, NC).
2. A Wako Pin-tool (Wako Automation, Richmond, VA) was used to transfer 16 nL of compounds (consisting of 7-plates in qHTS format, final concentration range 18.3 nM to 114 uM) or control DA3003 (final concentration range 1.22 nM to 40 uM).
3. 15 min. incubation at room temperature protected from light.
4. 1 uL of DTT (prepared fresh; final concentration 250 uM) was dispensed for a final assay volume of 4 uL.
5. Plates were centrifuged (121xg, 15 seconds) and incubated for 30 minutes at room temperature protected from light.
6. Samples were read for fluorescence (Ex/Em = 525(20)/598(25) nm) on a ViewLux CCD imager (PerkinElmer). Data were normalized to DMSO (0% activity) and DA3003 (10 uM final concentration; 100% activity) and the resulting percent inhibition data were fitted to a 4-parameter Hill equation using NCATS in-house software.
`FC(F)(F)c1cc(C(F)(F)F)c2ccc3nc(-c4nnco4)cn3c2n1`: the Potency result is “inactive”. The same measure, in the same setting: to `CCNC(=O)CCC/C=C\C[C@@H]1[C@@H](/C=C/C(O)CCc2ccccc2)[C@@H](O)C[C@@H]1O` (stereo not given in full) belongs “inactive”; to `COc1cc2c(cc1OC)CN(C(=O)[C@@H](NCc1ccncc1)C(C)(C)C)CC2`, “inactive”. On the same count and under the same terms, as for `COC(=O)c1ccc(O[C@@H]2O[C@H](CO)[C@@H](O)[C@H](O)[C@H]2O)c(OC)c1`, the entry is “inactive”; as for `CC1CCC2C(C)(C)C(O)CCC2(C)C12Cc1c(O)cc3c(c1O2)CN=C3N` (stereo not given), “inactive”.

As to `COc1ccc2c(c1)O[C@H](O[C@@H]1O[C@H](CO)[C@@H](O)[C@H](O)[C@H]1O)C(=O)N2`, the Potency result was “inactive”. As to `COC(=O)C1(Cc2ccc(O)cc2)OC(=O)C(OC)=C1c1ccc(O)cc1` (stereo not given), the Potency entry was “inactive”. Still for that read-out and setting: as for `CC1=C2[C@@H]([C@H](C)CC[C@H]2/C=C(\C)C(=O)O)[C@H](O)C1`, the entry is “inactive”; as for `C=C[C@H]1[C@H](O[C@@H]2O[C@H](CO[C@@H]3OC[C@](O)(CO)[C@H]3O)[C@@H](O)[C@H](O)[C@H]2O)OC=C2C(=O)OCC[C@H]21`, 3.27 µM (active). On the same count and under the same terms, to `C[C@@H]1CCC2C(C)(C)[C@H](O)CC[C@]2(C)[C@@]12Cc1c(O)cc3c(c1O2)CN(CCO)C3=O` (stereo not given in full) belongs “inactive”; to `O=C(COc1ccc(Cl)cc1)NC1CCC(NC(=O)COc2ccc(Cl)cc2)CC1` (stereo not given), “inactive”; to `C=C1C(=O)OC2CC(C)=C(C(C)CCCO[C@@H]3O[C@H](CO)[C@@H](O)[C@H](O)[C@H]3O)C(O)C12` (stereo not given in full), “inactive”.

Regarding `C=C1C2(CCC(=O)OC2(C)C)CC(OC(=O)/C(C)=C/C)C2(C)C13OC14C(=O)OC(C)(C(=O)C12C(=O)OC4C)C3OC(C)=O` (stereo not given), the Potency entry is “inactive”. Still for that read-out and setting: to `CC(C)C1=CC2=CCC3[C@](C)(CCC[C@@]3(C)C(=O)O)C2CC1O` (stereo not given in full) belongs “inactive”.

For `C=CC(C)(O)CC/C=C(\C)C(=O)OCC1OC(OC2CCC3(C)C(CCC4(C)C3CC=C3C5CC(C)(C)C(O)CC5(C(=O)O)CCC34C)C2(C)C)C(O)C(OC2OC(CO)C(O)C(OC3OC(CO)C(O)C(OC4OC(COC5OC(CO)C(O)C(O)C5O)C(O)C(O)C4O)C3O)C2O)C1O` (stereo not given), the redox activity (% of DA3003) was 18.5% [at 11.5 µM]. `CC(=O)N1c2ccccc2C2(O)CC3C(=O)NC(CC(C)C)C(=O)N3C12` (stereo not given): the Potency result was “inactive”. Regarding `CC1CCC2(C(=O)OC3OC(CO)C(O)C(O)C3O)CCC3(C(=O)O)C(=CCC4C5(C)CCC(OC6OC(C)C(O)C(O)C6O)C(C)(C)C5CCC43C)C2C1C` (stereo not given), the Potency result is “inactive”.

For `CC1=C(C)C(=O)OC(C(C)C2C(O)CC3C4C5OC5C5(O)CC(OC6OC(CO)C(O)C(O)C6O)CC(O)C5(C)C4CCC32C)C1` (stereo not given), the Potency result is “inactive”. Still for that read-out and setting: to `CC1=CC(=O)C[C@H]2[C@@H]1CC[C@@H](C)[C@]21CO[C@H](c2ccoc2)C1=O` belongs “inactive”. Still for that read-out and setting: as for `OCCc1ccc(O[C@@H]2O[C@H](CO)[C@@H](O)[C@H](O)[C@H]2O)c(O)c1`, the entry is “inactive”; as for `C1CCN2CC3C[C@@H](CN4CCCC[C@@H]34)[C@H]2C1`, “inactive”.

Regarding `COc1ccc(C[C@H](N)C(=O)N[C@H]2[C@@H](O)[C@H](n3cnc4c(N(C)C)ncnc43)O[C@@H]2CO)cc1`, the Potency result was “inactive”. Still for that read-out and setting: to `CCOc1c2c(c(OCC)c3ccccc13)C(=O)N(c1ccc(CC(=O)NS(=O)(=O)c3ccccc3)cc1)C2` belongs “inactive”. On to `C[C@@H]1O[C@@H](O[C@H]2[C@H](O[C@H]3[C@H](O[C@H]4CC[C@@]5(C=O)C(CC[C@]6(C)C5CC=C5C7CC(C)(C)C[C@@H](O)[C@]7(C)CC[C@]56C)C4(C)C)O[C@H](C(=O)O)[C@@H](O)[C@@H]3O)OC[C@@H](O)[C@@H]2O)[C@H](O)[C@H](O)[C@H]1O` (stereo not given in full), for which the redox activity (% of DA3003) was 8.98% [at 11.5 µM]. As to `COC(=O)[C@]12C(=O)C(C)=C(O)[C@@]1(C)C(C)=CC1[C@@]34CC[C@@H](OC(C)=O)C(C)(C)C3[C@H](C[C@]12C)OC4=O` (stereo not given in full), the Potency result was “inactive”. The same measure, in the same setting: to `COc1cc(CCc2ccccc2)c(C(=O)O)c2c1CC(C(C)(C)O)O2` (stereo not given) belongs “inactive”. On the same count and under the same terms, to `CC12CC34C=CC(=O)C(C)(CCC(=O)O)C3C(CC1C4)O2` (stereo not given) belongs “inactive”. The same measure, in the same setting: to `Cc1cc(C)cc(NC(=O)Cc2ccc(OC(C)(C)C(=O)O)cc2)c1` belongs “inactive”.

In the case of `CC[C@H](C)/C=C(C)/C=C/C(=O)Cc1cc(O)c(C)c(O)c1C=O`, the Potency entry is “inactive”. Same read-out and setting: as for `CC(C)(O)c1ccc2c(c1)C(=O)CC1[C@](C)(CO)CCC[C@]21C` (stereo not given in full), the entry is “inactive”; as for `O=C1C[C@@H](c2ccc(O)cc2)Oc2cc(O)ccc21`, “inactive”.

As to `O=C(OCC12OC1C=CC(OC(=O)c1ccccc1)C2O)c1ccccc1` (stereo not given), the Potency entry was “inactive”. The same measure, in the same setting: as for `O=C(NN1CCCCC1)c1nn(-c2ccc(Cl)cc2Cl)c(-c2ccc(C#Cc3ccc(C(F)(F)F)cc3)s2)c1CNS(=O)(=O)N1CCCC1`, the entry is “inactive”; as for `CC(=O)c1c(C)cc(O)cc1O[C@@H]1O[C@H](CO)[C@@H](O)[C@H](O)[C@H]1O`, “inactive”; as for `C=C(C)C(=O)O[C@H]1C[C@@](C)(OC(C)=O)[C@@]2(O)CC[C@@](C)(O)[C@H](OC(C)=O)[C@@]23OC(=O)C(COC)=C13`, “inactive”.

With `CC[C@@H](c1ccc(F)c(F)c1)n1c(C(=O)OC)c(-c2ccno2)[nH]c1=S`, the Potency entry was “inactive”.

As to `COc1ncc(-c2ccc3c(Nc4cc(Oc5cc(F)cc(F)c5)cc(C(=O)O)c4)c(S(=O)(=O)NC4CC4)cnc3c2)c(OC)n1`, the Potency entry was “inactive”.

As to `COC1=Cc2c(nc3n(c2=O)C(C)C(=O)NC3(O)C(C)C)OC=C1` (stereo not given), the Potency entry is “inactive”. Consider `CCc1cc2c(=O)c(-c3nc4ccccc4s3)coc2c(CN2CCCCC2)c1O`, for which the Potency result is “inactive”. Same read-out and setting: to `O=C(/C=C/c1ccc(O)cc1)OC[C@]12O[C@H]1[C@@H](O)[C@@H]1C=CO[C@@H](O[C@@H]3O[C@H](CO)[C@@H](O)[C@H](O)[C@H]3O)[C@@H]12` belongs “inactive”.
